Screening results deposited in PubChem BioAssay by several laboratories.
CHT allo act: human CHT allosteric activation. Q9GZV3. CHT-expressing cells, membrane potential dye, choline EC20; active compounds read high; LV-AA mutant CHT in HEK293 cells. B-score at 10 µM. 0.49% of 310,000 active;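 active = initial fluorescence not abnormally high and integrated response B-score, plate-corrected, over 3 SD above library mean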
Target sequence (Q9GZV3 whole entry, looked up): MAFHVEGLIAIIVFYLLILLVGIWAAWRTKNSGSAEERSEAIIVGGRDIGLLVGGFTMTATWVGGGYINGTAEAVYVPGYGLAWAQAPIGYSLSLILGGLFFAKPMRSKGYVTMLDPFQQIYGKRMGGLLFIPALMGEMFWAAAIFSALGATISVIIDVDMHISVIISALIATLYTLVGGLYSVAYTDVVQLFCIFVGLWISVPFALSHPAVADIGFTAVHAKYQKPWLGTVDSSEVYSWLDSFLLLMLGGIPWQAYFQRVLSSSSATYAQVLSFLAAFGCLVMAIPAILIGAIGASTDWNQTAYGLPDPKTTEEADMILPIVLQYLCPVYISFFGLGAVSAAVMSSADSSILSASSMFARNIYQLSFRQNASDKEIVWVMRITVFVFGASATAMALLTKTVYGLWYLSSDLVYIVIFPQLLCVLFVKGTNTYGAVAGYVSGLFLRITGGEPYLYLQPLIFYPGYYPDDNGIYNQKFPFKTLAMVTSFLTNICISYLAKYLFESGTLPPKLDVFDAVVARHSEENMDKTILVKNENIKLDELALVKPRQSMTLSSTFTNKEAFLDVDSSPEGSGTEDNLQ
NALP3 yeast inh: blocks the NALP3 inflammasome reconstituted in yeast; Yeast reconstituted NLRP3/ASC/caspase-1, beta-gal luminescence, 24 h; inhibition, % at 10 µM; 0.39% of 330,000 active; AID 2825;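 active = inhibition of 50% or more; inactive = inhibition below 50%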;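 also: plate controls were induced DMSO wells for no effect and uninduced yeast grown without galactose for full effect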
NALP1 yeast inh: inhibitors of NALP1 inflammasome in yeast; AID 2071; 0.61% of 280,000 active; S. cerevisiae NALP1/ASC/caspase-1 growth, X-gal OD620, 72 h; inhibition, % at 10 µM; in the data active = inhibition mostly above about 24%, no sharp cut-off; inactive = mostly below about 32%
A1 inh: inhibitors of the anti-apoptotic protein A1, read as caspase activation | MEF A1-2A-BIM cells, Caspase-Glo 3/7 luminescence, 3 h; percent of clofoctol response, vehicle zero | caspase activation, % (no concentration beside the values) | 0.066% of 330,000 active | AID 2462;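 active = over half of replicate activation scores above 10%, or exactly half above 10 with the replicate mean above 10; inconclusive = replicate mean below 10 yet half the replicates above 10; inactive = over half of replicates below 10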
CHT block: inhibits the human high affinity choline transporter; B-score at 10 µM; CHT-expressing cells, membrane potential dye, choline response; active compounds read low; 0.86% of 310,000 active; AID 488975; Q9GZV3;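 active = B-score over 3 SD under the library average, and starting fluorescence ratio not unusually high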;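 also: choline stimulus applied at its EC90 after an EC20 pre-addition; B-score computed on integrated fluorescence ratio after choline addition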
SUMO Mot1 rescue: inhibitors of SUMOylation pathway: yeast Mot1-301 growth rescue. AID 2716. S. cerevisiae Mot1-301 growth rescue, ATP luminescence, 38.5C; percent above DMSO median, 100 means doubled. growth rescue, % at 18.8 µM. 1% of 320,000 active;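 active = every valid replicate shows activation above 250% relative to neutral control wells; inactive = the rest, any valid replicate at or below 250%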;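 also: OY570 slx delta 5 strain wells were the positive control but not used for scaling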
* = called active by the depositor; i = inactive; ? = inconclusive; . = no result given; + = active, no number. Hits are enriched below; roughly 3% of the tested compounds scored in any of these assays.

SMILES	CHT allo act	NALP3 yeast inh	NALP1 yeast inh	A1 inh	CHT block	SUMO Mot1 rescue
CCCc1c(C(=O)OCC)[nH]c2c1C(=O)CCC2	i	-1	43*	0	i	-1
Cn1c(SCC(=O)OCc2ccccc2)nnc1-c1ccco1	i	6	44*	0	i	-17
CC(=O)N(c1ccc(C(F)(F)F)cc1)S(=O)(=O)c1ccc(N2C(=O)CCC2=O)cc1	i	-11	32*	-1	i	-11
O=C(CCN1CCc2ccccc2C(c2ccccc2)C1)c1ccc2c(c1)OCCO2 (centres undefined)	i	23	70*	0	-8.9*	25
COc1cccc(-c2nnc(N(C)C(=O)C3CCOC3)s2)c1 (centres undefined)	i	5	10	-3	i	344*
CCOc1ccc(OCc2ccc(C(=O)NN=Cc3ccc[nH]3)cc2)cc1	.	26	.	9.7*	.	38
Cc1ccc(N2CCN(CC(=O)Nc3c(C(=O)C4CC4)oc4ccccc34)CC2)cc1	.	.	47*	.	.	.
CN(C)c1ccc(/C=C/c2c([N+](=O)[O-])c(=O)n(C)c(=O)n2C)cc1	.	-2	16	.	.	.
Cc1noc2ncnc(Oc3cc(Cl)ccc3Cl)c12	i	-35	21*	0	i	90
CC(C)(C)C(=O)Nc1nc(=S)ss1	i	21	14	2	-5.5*	-17
O=C(c1ccc(-n2cnnn2)cc1)N1CCOCC1	i	-21	14	0	i	303*
CCC12CN(S(=O)(=O)c3ccc(C)cc3)CC(CC)(CN(S(=O)(=O)c3ccc(C)cc3)C1)C2=O	i	12	42*	1	i	431
O=C(CCCc1c[nH]c2ccccc12)N[C@@H](Cc1c[nH]c2ccccc12)C(=O)O	i	9	3	1	i	1
COc1ccc(CCNC(=O)c2cccc(-n3cnnn3)c2)cc1	.	1	.	-1	.	36
Cc1cc(Cl)c2oc(C(=O)N(C)Cc3cc(C)[nH]n3)c(C)c2c1	i	30	3	0	i	-14
O=C1C=CC(=O)N1N(c1ccccc1)c1ccccc1	i	3	105*	0	i	-31
CC(C)(C)NCC(=O)c1c[nH]c2ccccc12	i	5	30*	0	i	5
COc1ccc(-n2c(-c3ccccc3)c[n+]3c2CCC3)cc1	i	-9	.	0	i	36
CO/N=C(\Cn1ncc(NC2CCCCC2)c(Br)c1=O)c1ccc(Cl)cc1	i	0	13	-2	i	-9
N#C/C(=C\c1ccc([N+](=O)[O-])o1)C(=O)Nc1ccc(F)cc1	i	-8	13	2	i	323*
CSc1ccc(/C=N/N(C)S(=O)(=O)c2ccc(C)cc2)cc1	i	42	8	?	i	-11
COc1ccc(Br)cc1C(C[N+](=O)[O-])c1c(N)n(C)c(=O)n(C)c1=O (centres undefined)	i	29	.	0	i	330*
CC(C)NC(=O)CN1C(=O)c2cccc3cccc1c23	i	11	-2	-1	i	20
CCN(C1CCS(=O)(=O)C1)S(=O)(=O)c1ccc2ccccc2c1 (centres undefined)	i	9	.	0	i	325*
C=CCn1cc(C(=O)NCCCOCC)c(=O)c2cc(S(=O)(=O)N(CC)CC)ccc21	i	-11	30	-1	i	18
SMILES	CHT allo act	NALP3 yeast inh	NALP1 yeast inh	A1 inh	CHT block	SUMO Mot1 rescue
C#CCOCCOCCOCCNc1nc(N2CCN(C(=O)[C@H](CCCCN)n3cc(C(N)CO)nn3)CC2)nc(N2CCN(C(=O)[C@H](CCCCN)n3cc(C(N)COC(=O)C(F)(F)F)nn3)CC2)n1 (some centres undefined)	7.1*	-11	.	1	i	-1
CCCOc1ccc(N2C(=O)CC(N3CCOCC3)C2=O)cc1 (centres undefined)	i	4	-2	0	i	376
COc1c(Cl)cc(Cl)cc1C(=O)Nc1ccc(CN2CCOCC2)cc1	i	-7	19	0	i	356*
COc1ccc(/C=C/C(=O)Nc2ccc(NC(C)=O)cc2)cc1S(=O)(=O)N1CCOCC1	i	9	.	0	i	9
O=C(NCCCl)C1Cc2c(ccc3ccccc23)O1 (centres undefined)	i	18	-7	0	i	+
C/C(=N\NC(=O)c1ccc(Br)cc1)C1C(=O)c2ccccc2C1=O	i	11	1	-6	-6.9*	-1
CN(C)CCOC(=O)COc1ccc(Cl)cc1	i	7	.	1	i	-3
CNC(=O)/C(C#N)=C/c1c(N2CCN(c3cccc(Cl)c3)CC2)nc2c(C)cccn2c1=O	i	0	11	1	i	8
Cc1ccn2cc(-c3ccc(NC(=O)c4ccco4)cc3)nc2c1	i	48	46*	-1	i	8
Cc1cccc(-c2nc(CS(=O)CC(=O)NCCc3ccc(Cl)cc3)c(C)o2)c1 (centres undefined)	i	-14	20	1	i	13
COc1cc(/C=N/NC(=O)c2ccncc2)c([N+](=O)[O-])cc1OC	i	22	17	0	i	-8
N/C(=N\OC(=O)CC1CCCCC1)c1ccc(Cl)cc1	i	26	32*	0	i	12
CC(C)c1ccc(NC(=O)c2ccc3c(c2)C(=O)N(Cc2cccnc2)C3=O)cc1	i	13	13	-1	i	2
Clc1ccc(OCCCNCc2ccccc2)c2ccccc12	i	32	50*	0	i	-62
CCCc1cc(=O)[nH]c(SCCOc2ccc(OCC)cc2)n1	i	20	44*	-2	i	16
CCCN(CCC)C(=O)C1CCCN(S(=O)(=O)c2ccc3c(c2)oc(=O)n3C)C1 (centres undefined)	i	-6	4	-2	i	2
Cc1ccc(C)c(S(=O)(=O)N2CCCOC2CNC(=O)C(=O)NCc2ccccn2)c1 (centres undefined)	i	4	18	0	i	0
Cc1ccc(OCCN2CCN(c3nc(NCc4ccco4)c4ccccc4n3)CC2)cc1	i	31	73*	0	i	0
Cc1ccc(OCCC(=O)OCC(=O)NC2CCS(=O)(=O)C2)cc1 (centres undefined)	i	4	.	-1	i	-1
COc1ccc(C2N(c3cc(Cl)ccc3OC)C(=O)C3CCCN32)cc1 (centres undefined)	i	4	41*	0	i	-22
COc1ccc(/C=N/NC(=O)CC(=O)NCc2cccnc2)cc1	i	-1	23*	1	i	34
COc1ccc2oc(C(=O)OC(C)C(=O)N3C(C)CCCC3C)c(C)c2c1 (centres undefined)	.	24	.	0	.	18
